Test results as given in the supplement of paper PMC6555819.

How the values were obtained:
Assay in all cases: PBM binding z-score (relative to random genomic background probes); higher = stronger binding; sequences stand for … in GC…GCGATTGACAGCGTAGAATGAAGG
[1] = tested on: FXR:RXRa (NR concentration 270 nM, RXRa partner concentration 90 nM)
Summary of the method: (§1)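 Binding buffer was PBS pH 7.4 with 2% milk, 0.02% Triton X-100, 1 mM DTT, 0.2 mg/mL BSA and 0.4 mg/ml salmon testes DNA. In it, ligand-free nuclear receptor dimers were incubated 1 h on custom Agilent 4×180K protein-binding microarrays carrying double-stranded probes. Antibodies against each partner (one per run) detected binding, and z-scores were calculated against random background probes after regression normalization of scanned fluorescence.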

[2] = tested on: LXRa:RXRa (NR concentration 270 nM, RXRa partner concentration 90 nM)
Summary of the method: as §1

[3] = tested on: LXRa homodimer (NR concentration 270 nM)
Summary of the method: as §1

[4] = tested on: LXRb:RXRa (NR concentration 270 nM, RXRa partner concentration 90 nM)
Summary of the method: as §1

[5] = tested on: LXRb homodimer (NR concentration 270 nM)
Summary of the method: as §1

[6] = tested on: PPARa:RXRa (NR concentration 270 nM, RXRa partner concentration 90 nM)
Summary of the method: as §1

[7] = tested on: PPARg:RXRa (NR concentration 180 nM, RXRa partner concentration 90 nM)
Summary of the method: as §1

[8] = tested on: PPARg:RXRa 270nM:90nM, anti-RXR (NR concentration 270 nM, RXRa partner concentration 90 nM)
Summary of the method: as §1

[9] = tested on: PPARg:RXRa 30nM:10nM, anti-RXR (NR concentration 30 nM, RXRa partner concentration 10 nM)
Summary of the method: as §1

[10] = tested on: PPARg:RXRa 90nM:30nM, anti-RXR (NR concentration 90 nM, RXRa partner concentration 30 nM)
Summary of the method: as §1

[11] = tested on: PPARg:RXRa DBDmut IVT, anti-RXR (DBD mutation: RXRa K156A/R161A, NR concentration 270 nM, RXRa partner concentration 90 nM)
Summary of the method: as §1

[12] = tested on: PPARg:RXRa IVT, anti-PPARg (NR concentration 270 nM, RXRa partner concentration 90 nM)
Summary of the method: as §1

[13] = tested on: PPARg DBDmut:RXRa IVT, anti-PPARg (DBD mutation: PPARg1 K132A/R137A, NR concentration 270 nM, RXRa partner concentration 90 nM)
Summary of the method: as §1

[14] = tested on: PPARg DBDmut IVT, anti-PPARg (DBD mutation: PPARg1 K132A/R137A, NR concentration 270 nM)
Summary of the method: as §1

[15] = tested on: PPARg homodimer (NR concentration 180 nM)
Summary of the method: as §1

[16] = tested on: PXR:RXRa (NR concentration 270 nM, RXRa partner concentration 90 nM)
Summary of the method: as §1

[17] = tested on: PXR homodimer (NR concentration 270 nM)
Summary of the method: as §1

[18] = tested on: RARa:RXR (NR concentration 270 nM, RXRa partner concentration 90 nM)
Summary of the method: as §1

[19] = tested on: RARa homodimer (NR concentration 270 nM)
Summary of the method: as §1

[20] = tested on: RARb:RXRa (NR concentration 270 nM, RXRa partner concentration 90 nM)
Summary of the method: as §1

Sequence	PBM binding z-score [1]	PBM binding z-score [2]	PBM binding z-score [3]	PBM binding z-score [4]	PBM binding z-score [5]	PBM binding z-score [6]	PBM binding z-score [7]	PBM binding z-score [8]	PBM binding z-score [9]	PBM binding z-score [10]	PBM binding z-score [11]	PBM binding z-score [12]	PBM binding z-score [13]	PBM binding z-score [14]	PBM binding z-score [15]	PBM binding z-score [16]	PBM binding z-score [17]	PBM binding z-score [18]	PBM binding z-score [19]	PBM binding z-score [20]
ATAAGTAGGTTAGCTGGGGTCATTCAGACTAGGC	4.71	5.52	3.28	4.94	1.18	5.41	6.1	5.42	3	5.01	6.73	6.66	3.65	1.92	3.63	6.42	4.39	5.76	1.28	3.24
ATATGAAGGTTAGCTGGGGTCATTCAGACTAGGC	5.27	6.28	3.34	5.36	1.06	4.7	2.43	3.52	1.14	2.37	1.16	2.19	0.859	1.21	2.53	6.56	5	5.87	1.42	3.55
AGAATGAGGTTATTAAGATGAGGGAATTGCGGTC	1.61	1.5	0.433	1.3	0.12	2.54	1.22	1.46	0.735	1.12	2.83	1.97	1.19	0.341	1.28	1.03	0.85	1.22	1.23	1.41
CAAACTAGGTCGAGAGGTCAAAGTCCGCTTCCCG	5.34	5.53	4.87	4.61	1.17	5.6	6.98	6.37	4.44	6.54	5.89	6.2	0.871	-0.159	2.68	5.25	1.9	5.44	1.21	4.24
ATCTCTAGGTAAAAGATCAGTGAATCCCGAGGAT	0.18	-0.223	0.0922	-0.31	0.167	2.45	4.48	5.32	4.13	5.66	2.47	2.26	1.02	0.762	0.847	-0.177	-0.245	0.0916	0.407	-0.0842
GATACAGGGTCAGCTAGAGGCCTGAGTATGGAAA	4.07	2.14	-0.546	1.75	-0.639	4.25	3.02	2.86	0.545	1.56	1.41	1.85	-0.274	-0.805	1.14	1.73	-0.266	2.75	-0.534	3.74
CGACCAAGGTCAATGCTAGGTCAGTGAAAGCATT	6.54	5.4	1.97	3.95	0.214	4.99	3.99	4.62	1.63	3.37	3.29	3.59	-0.925	-0.0967	4.22	4.59	0.845	5.71	0.803	5.03
ACTATTAGTTGACGTAGGGCAACCGATACGACGC	-0.0128	-0.0574	0.207	-0.148	0.503	-0.147	1	0.00726	0.129	0.289	0.188	0.602	1.2	0.785	0.291	-0.373	0.109	-0.162	0.628	0.773
ACAGACAGGTGAGTGAAGGTAACGCAGCTGGACG	0.617	0.126	-0.468	-0.215	-0.518	0.197	0.826	0.162	-0.109	0.232	0.361	1.04	-1.24	-0.822	-0.463	-0.245	-0.327	0.359	-0.195	0.702
TCATATAGGTAAAAGTTGAAAGTCGGTGTGGTAA	1.54	1.21	0.41	1.21	-0.0163	4.24	7.51	7.35	7.31	8.17	4.15	3.58	0.876	1.75	1.63	0.929	0.491	1.56	1.48	1.04
TAGCCTAGGTCATTGGGCCAGTGTAGTACGCATC	4.3	3.42	0.864	2.46	0.102	3.86	3.6	3.76	0.587	2.41	2.97	4.15	1.07	-0.249	0.874	1.41	-0.395	2.15	-0.103	3.69
TGTCAAAGTTCAAACGTAACGTAAGTATCCACAC	7.01	6.81	5.78	4.82	3	5.43	8.29	7.51	5.26	7.39	0.502	4.09	1.75	1.83	2.5	5.07	4.65	3.8	1.09	4.99
CGAACTAGGCCATCCAGGACAGTGAATACATTGA	-0.177	-0.379	-0.0398	-0.306	-0.512	1.64	2.39	1.71	0.404	1.19	6	5.51	0.953	0.808	0.048	-0.289	-0.148	0.254	0.507	0.809
CATAGCAGGCCAGGGTCACTCAAGCATTTCGCTT	2.42	1.71	-0.165	2.2	0.0433	3.42	1.88	2.27	0.29	1.54	1.4	2.14	-0.201	-0.525	1.38	2.93	-0.247	3.63	-0.0529	2.79
